From PubChem BioAssay come the findings set out here.

Calls of active or inactive are those of the source.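 The calls were made as follows, unless noted: active = fluorescence slope after compound addition differing from the mean of all screened samples at 99.7% confidence, in either direction; inactive = the rest.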

A short description of assay [1]: inhibitors of TNFa-induced NFkB p65 translocation, primary screen, imaging, HUVEC, MLSMR starter and 10KST1 sets (AID 438;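 active = inhibition above 20% together with a positive visual image hit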;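 also: compound added about 3h40 before a 20 min TNFalpha stimulation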;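 as to inhibition: signal is the nuclear over cytoplasmic p65 intensity ratio per well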). The conditions noted are these: HUVEC TNFa-induced p65 nuclear translocation; cell count: measured here: nuclei count (cytotoxicity indicator), at 2.08 µM; inhibition: at 2 µM, stronger effect = higher value, 0% TNFa-plus-vehicle, 100% no-TNFa wells.
Assay [2] in a line: reduction of polyQ htt aggregates in cells – imaging, exon1htt(103Q)mCFP cells, high-content imaging, primary screen (AID 483;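 active = visual image review flags a hit and inhibition of aggregation exceeds 20%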;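 also: compound exposure lasted 3 days before fixation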;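 as to nuclei count: percent of the per-plate median nuclei count of sample wells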). To be noted: exon1htt(103Q)mCFP cell line, aggregate imaging, at 2 µM; inhibition of aggregation: stronger effect = higher value; nuclei count: measured here: cell count, toxicity.
Assay [3] can be described thus: endothelial E-selectin expression blockers – imaging, HUVEC, immunofluorescence, MLSMR starter and 10KST1 sets, primary screen (AID 487;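 active = visually confirmed hit in the image check and inhibition above 20%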;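 as to inhibition: signal is fraction of cell area covered by stained E-selectin grains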;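 as to nuclei count: 100% = median nuclei count of all wells on the same plate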). The conditions noted are these: HUVEC TNFalpha-induced E-selectin immunofluorescence imaging, at 2 µM; inhibition: stronger effect = higher value; nuclei count: measured here: cell number, toxicity.
In assay [4] the target is Voltage-gated potassium channel subunit beta-2 (Rattus norvegicus) (UniProt P62483). Put plainly: inhibitors of rat Kvbeta2 reductase activity – biochemical, NADPH fluorescence, primary screen (AID 622;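 active = fluorescence slope higher than the sample average by over 3 SD, cut at about -0.22 in these data, passing the limit was not always enough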;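 also: slope of raw intensity against log time taken from 70 to 1610 s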). To be noted: recombinant KvBeta, 4-cyanobenzaldehyde reduction, at 10 µM, stronger effect = higher value.
Sequence of Voltage-gated potassium channel subunit beta-2 (Rattus norvegicus) (P62483 whole entry, looked up): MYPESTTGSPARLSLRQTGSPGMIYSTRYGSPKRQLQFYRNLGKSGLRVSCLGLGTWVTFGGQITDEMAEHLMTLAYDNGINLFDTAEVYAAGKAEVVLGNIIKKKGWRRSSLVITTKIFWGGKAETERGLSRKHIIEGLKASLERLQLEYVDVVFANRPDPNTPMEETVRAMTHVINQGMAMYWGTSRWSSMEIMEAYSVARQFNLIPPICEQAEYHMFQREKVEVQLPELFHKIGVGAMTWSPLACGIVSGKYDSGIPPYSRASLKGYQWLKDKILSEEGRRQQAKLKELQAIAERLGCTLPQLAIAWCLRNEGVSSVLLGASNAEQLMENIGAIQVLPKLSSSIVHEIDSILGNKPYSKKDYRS
For assay [5] the target is unchanged. Description: enhancers of rat Kvbeta2 NADPH turnover – biochemical, NADPH fluorescence, primary screen (AID 623;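 active = NADPH fluorescence slope more negative than the mean of all samples by about 3 SD, 99.7% confidence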;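 also: fluorescence intensity change per second fitted from 20 to 320 s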). The conditions noted are these: Recombinant KvBeta, NADPH fluorescence decrease slope, 10 min; at 10 µM; stronger effect = lower value.
Assay [6] has as its target Alpha-2C adrenergic receptor (Homo sapiens) (UniProt P18825). Put plainly: compounds altering alpha2C-coupled GIRK flux – cell-based, HEK293 alpha2C/GIRK1/2, thallium flux, primary screen (AID 624).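 Also: slope of fluorescence ratio to pre-addition baseline per second over 15 to 24 s.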 To be noted: thallium flux BTC fluorescence, at 10 µM, actives lie on both sides.
Assay [7] is described as follows: blockers of RIG-like receptor reporter activation – cell-based, Sendai virus stimulus, luciferase, 10K MLSCN set, TLR/RLR signaling modifier project, primary screen (AID 602276;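 active = inhibition at or above 50% at 10 µM; inactive = inhibition below 50%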;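 also: firefly luciferase from ISG56 promoter only with Renilla not read in this screen; 0% = Sendai virus plus DMSO and 100% = medium plus DMSO without virus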). The conditions noted are these: HEK293 RL24 IRF3 luciferase reporter, at 10 µM, stronger effect = higher value.
Assay [8] in a line: TLR3 IRF3 reporter activation blockers – cell-based, poly I:C stimulus, luciferase, 10K MLSCN set, primary screen (AID 602277;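 active = inhibition of the reporter signal at or above 50%; inactive = inhibition below 50%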). To be noted: HEK293-TLR3 RL24 IRF3 luciferase reporter, at 10 µM, stronger effect = higher value.

Sequence of Alpha-2C adrenergic receptor (Homo sapiens) (P18825 whole entry, looked up): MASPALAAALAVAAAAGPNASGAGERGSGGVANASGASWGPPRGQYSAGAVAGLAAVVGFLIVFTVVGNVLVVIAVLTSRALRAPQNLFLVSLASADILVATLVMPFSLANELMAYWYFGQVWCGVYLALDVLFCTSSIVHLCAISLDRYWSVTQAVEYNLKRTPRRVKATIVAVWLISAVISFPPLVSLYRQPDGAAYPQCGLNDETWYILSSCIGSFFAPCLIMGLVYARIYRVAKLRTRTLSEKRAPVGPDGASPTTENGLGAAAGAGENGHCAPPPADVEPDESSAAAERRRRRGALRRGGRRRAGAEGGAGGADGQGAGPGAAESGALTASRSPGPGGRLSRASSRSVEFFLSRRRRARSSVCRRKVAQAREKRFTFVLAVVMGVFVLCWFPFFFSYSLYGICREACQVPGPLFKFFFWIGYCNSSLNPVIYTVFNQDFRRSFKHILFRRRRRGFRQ

Turning to `CCOc1ccc(NC(=O)CN(C)CC(=O)NC2CCCc3ccccc32)cc1OCC` (stereo not drawn), the cell count in assay [1] is 451. Also, the inhibition is 14.9% (inactive) in assay [1], 10.8% (inactive) in assay [3], 8.91% (inactive) in assay [7] and 26.6% (inactive) in assay [8]. For the same compound, the inhibition of aggregation in assay [2] is -6.5% (inactive). Further, the values for the nuclei count in assay [2] and in assay [3] were 110% and 100%, respectively. For the same compound, the fluorescence slope in assay [4] is -0.288 (inactive). Further, the NADPH fluorescence slope in assay [5] is -1.1e-05 (inactive). Moreover, the slope in assay [6] is 0.00604 (inactive).

`CN(C)c1ccc(NC(=O)c2cc3c(=O)n4ccccc4nc3n2C)cc1`: the cell count in assay [1] is 216. For the same compound, the inhibition is -10.7% (inactive) in assay [1], 52.4% (inactive) in assay [3], 1.6% (inactive) in assay [7] and -86.3% (inactive) in assay [8]. Besides, the inhibition of aggregation in assay [2] was 4.4% (inactive). In addition, the nuclei count in assay [2] is 89%; in assay [3] it was 68.8%. Also, in assay [4], the fluorescence slope is -0.572 (inactive). Also, the NADPH fluorescence slope in assay [5] was -3.5e-05 (inactive). In assay [6], the slope is 0.00472 (inactive).

In the case of `COCCn1c(=N)c(C(=O)NCCc2ccccc2)cc2c(=O)n3cccc(C)c3nc21`, in assay [1], the cell count worked out at 388. For the same compound, the inhibition in assay [1] is 4.3% (inactive); in assay [3], -75.7% (inactive); in assay [7] it was 9.73% (inactive); in assay [8], 35.4% (inactive). Moreover, the inhibition of aggregation in assay [2] is -22.7% (inactive). In addition, the nuclei count came out at 102% in assay [2] and 117% in assay [3]. The fluorescence slope in assay [4] was -0.0609 (inactive). The NADPH fluorescence slope in assay [5] is 4.2e-06 (inactive). The slope in assay [6] is 0.00428 (inactive).

In the case of `CC(C)(C)C(=O)Cn1c[n+](N)cn1`, the cell count in assay [1] came out at 545. Also, the inhibition in assay [1] is -9.5% (inactive); in assay [3], 18.1% (inactive); in assay [7], 18.9% (inactive); in assay [8] it was 26.2% (inactive). For the same compound, the inhibition of aggregation in assay [2] was -3.6% (inactive). In addition, the figures for the nuclei count in assay [2] and in assay [3] were 118% and 105%, respectively. The fluorescence slope in assay [4] is -0.62 (inactive). Moreover, the NADPH fluorescence slope in assay [5] was -3.8e-05 (inactive). In addition, the slope in assay [6] is 0.00385 (inactive).

For the compound `Cc1nc(NC(=O)C23CCC(C)(C(=O)O2)C3(C)C)sc1C` (stereo not drawn), in assay [1], the cell count came out at 595. Further, the inhibition is -13.1% (inactive) in assay [1], -22.1% (inactive) in assay [3], 12.9% (inactive) in assay [7] and 29.5% (inactive) in assay [8]. In addition, the inhibition of aggregation in assay [2] was 15.4% (inactive). For the same compound, the nuclei count was determined as 105% in assay [2] and 106% in assay [3]. The fluorescence slope in assay [4] was -0.462 (inactive). Besides, the NADPH fluorescence slope in assay [5] was 8.7e-06 (inactive). In assay [6], the slope is 0.00641 (inactive).

Turning to `Cc1oc(-c2cccc(Cl)c2)nc1CN1CCC(C(=O)N2CCN(c3ccccc3F)CC2)CC1`, the cell count in assay [1] stood at 780. Further, the inhibition in assay [1] is -0.6% (inactive); in assay [3], -73.6% (inactive); in assay [7] it was -0.341% (inactive); in assay [8] it was -26% (inactive). Further, the inhibition of aggregation in assay [2] is -4% (inactive). The nuclei count in assay [2] is 77.7%; in assay [3] it was 108%. The fluorescence slope in assay [4] is -0.552 (inactive). In addition, the NADPH fluorescence slope in assay [5] is -2.2e-05 (inactive). For the same compound, the slope in assay [6] is 0.00639 (inactive).

With `CCOC(=O)c1cc(CC)sc1NC(=O)CCC(=O)O`, the cell count in assay [1] worked out at 415. Further, the inhibition in assay [1] was -3.2% (inactive); in assay [3], -75.3% (inactive); in assay [7] it was 22% (inactive); in assay [8], 26.5% (inactive). Moreover, in assay [2], the inhibition of aggregation is 3% (inactive). Also, the nuclei count in assay [2] stood at 99.8%; in assay [3], 109%. In addition, the fluorescence slope in assay [4] was -0.433 (inactive). Moreover, the NADPH fluorescence slope in assay [5] was -4.9e-06 (inactive). In addition, the slope in assay [6] was 0.00617 (inactive).

In the case of `COc1ccc(S(=O)(=O)Nc2ccc(F)c(Cl)c2)cc1OC`, the cell count in assay [1] came to 657. Besides, the inhibition was -18.6% (inactive) in assay [1], 57.8% (inactive) in assay [3], 12.4% (inactive) in assay [7] and 35.2% (inactive) in assay [8]. Besides, in assay [2], the inhibition of aggregation was -7.4% (inactive). The nuclei count in assay [2] is 111%; in assay [3], 63%. In assay [4], the fluorescence slope is -0.431 (inactive). Besides, in assay [5], the NADPH fluorescence slope is -2e-05 (inactive). Further, the slope in assay [6] is 0.00392 (inactive).

With `COC(=O)c1ccc2c(c1)nc(C)n2CCO`, the cell count in assay [1] came out at 360. Moreover, the inhibition was -4% (inactive) in assay [1], -23.6% (inactive) in assay [3], 5.24% (inactive) in assay [7] and 12.5% (inactive) in assay [8]. Moreover, in assay [2], the inhibition of aggregation is -26% (inactive). In addition, the results for the nuclei count in assay [2] and in assay [3] were 139% and 94.3%, respectively. In addition, in assay [4], the fluorescence slope was -0.315 (inactive). For the same compound, in assay [5], the NADPH fluorescence slope was -2.9e-05 (inactive). Besides, the slope in assay [6] was 0.00466 (inactive).

For `CCOC(=O)CSc1nnc(Cn2c(=O)sc3ccccc32)n1C`, the cell count in assay [1] came out at 475. The inhibition in assay [1] is -8.3% (inactive); in assay [3], -24.8% (inactive); in assay [7], 8.16% (inactive); in assay [8], 33.4% (inactive). In addition, the inhibition of aggregation in assay [2] was 20.2% (inactive). For the same compound, the nuclei count in assay [2] was 106%; in assay [3], 114%. For the same compound, the fluorescence slope in assay [4] is -0.576 (inactive). Besides, in assay [5], the NADPH fluorescence slope was -4.8e-05 (inactive). Besides, the slope in assay [6] is 0.00614 (inactive).

Turning to `O=C(NCc1ccc2c(c1)OCO2)c1cccc2c1C(=O)N(C1CCCCC1)C2`, the cell count in assay [1] was found to be 570. Besides, the inhibition in assay [1] was -5% (inactive); in assay [3], 3.2% (inactive); in assay [7], 8.65% (inactive); in assay [8], 15.3% (inactive). For the same compound, the inhibition of aggregation in assay [2] is -12.5% (inactive). Moreover, the nuclei count in assay [2] was 108%; in assay [3] it was 115%. Also, in assay [4], the fluorescence slope was -0.615 (inactive). For the same compound, the NADPH fluorescence slope in assay [5] was -1.7e-05 (inactive). Also, the slope in assay [6] is 0.00632 (inactive).

For the compound `O=C(OCc1cc2ccccc2[nH]c1=O)c1ccco1`, the cell count in assay [1] came out at 234. Besides, the inhibition in assay [1] is 5.6% (inactive); in assay [3] it was 40.8% (inactive); in assay [7], 4.98% (inactive); in assay [8], 31.1% (inactive). In addition, in assay [2], the inhibition of aggregation is 1.7% (inactive). Besides, the figures for the nuclei count in assay [2] and in assay [3] were 87.3% and 96.9%, respectively. Further, the fluorescence slope in assay [4] is -0.476 (inactive). For the same compound, the NADPH fluorescence slope in assay [5] was -6e-05 (inactive). Also, in assay [6], the slope is 0.0037 (inactive).

`Cc1ccc(Cn2ccc(NC(=O)c3cc(-c4cccs4)on3)n2)cc1`: in assay [1], the cell count was determined as 407. Moreover, the inhibition in assay [1] is 0.9% (inactive); in assay [3] it was -33.4% (inactive); in assay [7], -3.96% (inactive); in assay [8], -7.39% (inactive). For the same compound, the inhibition of aggregation in assay [2] was -11.4% (inactive). The nuclei count is 96.9% in assay [2] and 99.3% in assay [3]. The fluorescence slope in assay [4] was -0.493 (inactive). In addition, the NADPH fluorescence slope in assay [5] was -1.8e-05 (inactive). Further, the slope in assay [6] was 0.00693 (inactive).
